The results in this text go back to PubChem BioAssay (EPA / NIEHS).

Experiment [1] in a line: BSK_CASM3C_SRB: Viability Assessment in the BioMAP Diversity Plus: CASM3C Assay (AID 2283050).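 Further: cells exposed to compound for 24 h.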 The conditions noted are these: primary human coronary artery smooth muscle cells.
Read-out in experiment [2]: Thrombomodulin, THBD (gene 7056)
Put plainly: BSK_CASM3C_Thrombomodulin: BioMAP Diversity Plus: CASM3C Assay for Thrombomodulin Biomarker Activity (AID 2283051).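 Further: thrombomodulin protein level measured by ELISA 24 h after dosing.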 The conditions noted are these: primary human coronary artery smooth muscle cells; actives raise or lower the signal.

Read-out in experiment [3]: Tissue Factor, F3 (gene 2152)
Put plainly: BSK_CASM3C_TissueFactor: BioMAP Diversity Plus: CASM3C Assay for Tissue Factor Biomarker Activity (AID 2283052).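 Further: cell surface tissue factor protein level read by ELISA.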 The conditions noted are these: primary human coronary artery smooth muscle cells; actives raise or lower the signal.

Read-out in experiment [4]: Interferon-gamma inducible Protein 10 (IP10), CXCL10 (gene 3627)
Put plainly: BSK_hDFCGF_IP10: BioMAP Diversity Plus: hDFCGF Assay for Interferon-gamma inducible Protein 10 (IP10) Biomarker Activity (AID 2283053). The conditions noted are these: primary human foreskin fibroblasts; actives raise or lower the signal. A digest of the protocol:
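Cells: human dermal foreskin fibroblasts. Exposure: 24 h post-dosing. Detection: IP-10 ELISA, with values expressed against DMSO controls and fitted in both directions.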

Read-out in experiment [5]: Urokinase-type plasminogen activator receptor (uPAR), PLAUR (gene 5329)
Put plainly: BSK_CASM3C_uPAR: BioMAP Diversity Plus: CASM3C Assay for Urokinase-type plasminogen activator receptor (uPAR) Biomarker Activity (AID 2283054).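 Further: cell-surface uPAR protein level quantified by ELISA.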 Particulars: primary human coronary artery smooth muscle cells; actives raise or lower the signal.

Read-out in experiment [6]: Vascular cell adhesion molecule 1 (VCAM1), VCAM1 (gene 7412)
Put plainly: BSK_CASM3C_VCAM1: BioMAP Diversity Plus: CASM3C Assay for Vascular cell adhesion molecule 1 (VCAM1) Biomarker Activity (AID 2283055).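 Further: VCAM-1 protein level quantified by ELISA on the cells.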 The conditions noted are these: primary human coronary artery smooth muscle cells; actives raise or lower the signal.

Read-out in experiment [7]: Collagen III, COL3A1 (gene 1281)
Put plainly: BSK_hDFCGF_CollagenIII: BioMAP Diversity Plus: hDFCGF Assay for Collagen III Biomarker Activity (AID 2283056). Particulars: primary human foreskin fibroblasts; actives raise or lower the signal. A digest of the protocol:
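Cells: human foreskin fibroblasts, primary. Dosing followed by 24 h incubation, then ELISA for collagen III. Both increases and decreases scored relative to DMSO.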

Read-out in experiment [8]: Epidermal growth factor receptor (EGFR), EGFR (gene 1956)
Briefly: BSK_hDFCGF_EGFR: BioMAP Diversity Plus: hDFCGF Assay for Epidermal growth factor receptor (EGFR) Biomarker Activity (AID 2283057). Particulars: primary human foreskin fibroblasts; actives raise or lower the signal. The method in brief: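 Dosing human primary skin fibroblasts, then measuring surface EGFR by ELISA at 24 h, gives the endpoint; gains and losses relative to DMSO were fitted in both directions.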

Read-out in experiment [9]: Interleukin-8 (IL8), CXCL8 (gene 3576)
Briefly: BSK_hDFCGF_IL8: BioMAP Diversity Plus: hDFCGF Assay for Interleukin-8 (IL8) Biomarker Activity (AID 2283058). Particulars: primary human foreskin fibroblasts; actives raise or lower the signal. The method in brief: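 IL-8 levels from compound-treated primary human fibroblasts were read by ELISA at 24 h, with DMSO serving as baseline for bidirectional fitting.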

Read-out in experiment [10]: Macrophage colony-stimulating factor (MCSF), CSF1 (gene 1435)
Put plainly: BSK_hDFCGF_MCSF: BioMAP Diversity Plus: hDFCGF Assay for Macrophage colony-stimulating factor (MCSF) Biomarker Activity (AID 2283060). The conditions noted are these: primary human foreskin fibroblasts; actives raise or lower the signal. A digest of the protocol: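 M-CSF levels, determined by ELISA, are taken at 24 h after dosing human skin fibroblasts. Responses in either direction are fitted with DMSO serving as the baseline.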

Experiment [11] is described as follows: BSK_hDFCGF_SRB: Viability Assessment in the BioMAP Diversity Plus: hDFCGF Assay (AID 2283061).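 Further: cells exposed to compound for 24 h before the read.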 The conditions noted are these: primary human foreskin fibroblasts. The method in brief:
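Cells were dosed with test chemical, cultured 24 h, fixed with 10% TCA, then stained with 0.1% SRB and read at 560 nm. The fibroblasts were human foreskin primary cells, and DMSO served as baseline.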

Read-out in experiment [12]: TIMP metallopeptidase inhibitor 1 (TIMP1), TIMP1 (gene 7076)
Put plainly: BSK_hDFCGF_TIMP1: BioMAP Diversity Plus: hDFCGF Assay for TIMP metallopeptidase inhibitor 1 (TIMP1) Biomarker Activity (AID 2283062). The conditions noted are these: primary human foreskin fibroblasts; actives raise or lower the signal. The method in brief: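 Fibroblasts from human foreskin are treated with test chemical and harvested at 24 h. TIMP-1 is quantified by ELISA, and gain or loss of signal is scored against DMSO.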

Read-out in experiment [13]: Monokine induced gamma interferon (MIG), CXCL9 (gene 4283)
Put plainly: BSK_hDFCGF_MIG: BioMAP Diversity Plus: hDFCGF Assay for Monokine induced gamma interferon (MIG) Biomarker Activity (AID 2283063). The conditions noted are these: primary human foreskin fibroblasts; actives raise or lower the signal. A digest of the protocol:
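MIG signal, determined by ELISA, reflects 24 h chemical exposure of human skin primary fibroblasts. DMSO serves as negative control and baseline.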

Read-out in experiment [14]: Matrix Metallopeptidase 1 (MMP1), MMP1 (gene 4312)
Briefly: BSK_hDFCGF_MMP1: BioMAP Diversity Plus: hDFCGF Assay for Matrix Metallopeptidase 1 (MMP1) Biomarker Activity (AID 2283064). The conditions noted are these: primary human foreskin fibroblasts; actives raise or lower the signal. A digest of the protocol: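 Human foreskin fibroblasts exposed to chemical for 24 h; MMP1 detected by ELISA, with DMSO as baseline for bidirectional fitting.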

Read-out in experiment [15]: Vascular cell adhesion molecule 1 (VCAM1), VCAM1 (gene 7412)
Put plainly: BSK_hDFCGF_VCAM1: BioMAP Diversity Plus: hDFCGF Assay for Vascular cell adhesion molecule 1 (VCAM1) Biomarker Activity (AID 2283065). Particulars: primary human foreskin fibroblasts; actives raise or lower the signal. The method in brief:
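Cells are dosed, cultured for 24 h, then VCAM-1 is quantified by ELISA; signal increases and decreases are both fitted relative to DMSO.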

Read-out in experiment [16]: Plasminogen activator inhibitor-1 (PAI1), SERPINE1 (gene 5054)
Put plainly: BSK_hDFCGF_PAI1: BioMAP Diversity Plus: hDFCGF Assay for Plasminogen activator inhibitor-1 (PAI1) Biomarker Activity (AID 2283066). Particulars: primary human foreskin fibroblasts; actives raise or lower the signal. The method in brief: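 Fibroblasts from human foreskin were treated with test chemical. After 24 h, PAI-1 was measured by ELISA. Activity was fitted in both directions relative to DMSO.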

Read-out in experiment [17]: Intercellular Adhesion Molecule 1 (ICAM1), ICAM1 (gene 3383)
Put plainly: BSK_KF3CT_ICAM1: BioMAP Diversity Plus: KF3CT Assay for Intercellular Adhesion Molecule 1 (ICAM1) Biomarker Activity (AID 2283067). The conditions noted are these: primary human keratinocytes with fibroblasts; actives raise or lower the signal. A digest of the protocol: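 Dose the keratinocyte/fibroblast co-culture, wait 24 h, measure ICAM-1 by ELISA, then fit increases or decreases against DMSO. Cytotoxicity is checked in parallel cultures by SRB total-protein staining.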

Read-out in experiment [18]: Interferon-gamma inducible Protein 10 (IP10), CXCL10 (gene 3627)
Briefly: BSK_KF3CT_IP10: BioMAP Diversity Plus: KF3CT Assay for Interferon-gamma inducible Protein 10 (IP10) Biomarker Activity (AID 2283068). Particulars: primary human keratinocytes with fibroblasts; actives raise or lower the signal. The method in brief:
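In a primary skin co-culture of keratinocytes and fibroblasts, IP-10 is quantified by ELISA at 24 h after dosing. SRB staining of parallel wells monitors overt toxicity. Curves are fitted both directions against DMSO.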

A short description of experiment [19]: BSK_KF3CT_SRB: Viability Assessment in the BioMAP Diversity Plus: KF3CT Assay (AID 2283069).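 Further: fitted for both signal gain and loss against DMSO baseline.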 Particulars: primary human keratinocytes with fibroblasts. The method in brief: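 Overt cytotoxicity is assessed as total protein by sulforhodamine B staining in parallel human skin co-cultures at 24 h after dosing. DMSO serves as negative control and baseline.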

The source made the active and inactive calls. How the source made its calls: active means hit-call score of the fitted dose curve at least 0.9, where 1 is the maximum; inactive means score below 0.9.

By AC50 is commonly meant the concentration giving half of the maximal activity seen. Consider `Oc1ccc(/C=C/c2cc(O)cc(O)c2)cc1`, for which the result in experiment [1], in [2], in experiment [4], in experiment [5], in [6] and in [7] was inactive. For the same compound, the outcome in experiment [8], in experiment [9], in experiment [10], in experiment [11], in experiment [12] and in [13] was inactive. The result in experiment [14], in [15], in [17], in [18] and in experiment [19] was inactive. Further, the AC50 is 7.96 µM (active) in [3] and 0.474 µM (active) in [16].
For the compound `C1CNCCN1`, the result in experiment [1], in experiment [2], in experiment [3], in [4], in [5] and in experiment [6] was inactive. Further, the outcome in experiment [7], in experiment [8], in [9], in experiment [10], in experiment [11] and in experiment [12] was inactive. The outcome in experiment [13], in [14], in [15], in experiment [16], in [17] and in [18] was inactive. In [19], the outcome was inactive.
Consider `CCOC(=O)C1=NN(c2ccc(Cl)cc2Cl)C(C)(C(=O)OCC)C1` (stereo not drawn), for which the result in experiment [1], in experiment [2], in experiment [3], in experiment [4], in experiment [5] and in [6] was inactive. Besides, the outcome in [8], in experiment [9], in [10], in [11], in experiment [12] and in [13] was inactive. Moreover, the result in experiment [14], in experiment [15], in experiment [16], in [17], in experiment [18] and in experiment [19] was inactive. For the same compound, the AC50 in experiment [7] is 20 µM (active).
On to `CC(CCC(=O)O)(c1ccc(O)cc1)c1ccc(O)cc1`, for which the result in experiment [1], in experiment [2], in [3], in experiment [4], in experiment [5] and in experiment [6] was inactive. The outcome in experiment [7], in [8], in experiment [9], in experiment [10], in experiment [11] and in experiment [12] was inactive. Also, the result in [13], in [14], in experiment [15], in experiment [16], in [17] and in experiment [18] was inactive. Moreover, the outcome in [19] was inactive.
For the compound `CC(c1cc(C(C)(C)C)cc(C(C)(C)C)c1O)c1cc(C(C)(C)C)cc(C(C)(C)C)c1O`, the outcome in experiment [1], in experiment [2], in [3], in [4], in experiment [5] and in [6] was inactive. For the same compound, the outcome in experiment [7], in experiment [8], in experiment [9], in [10], in [11] and in experiment [12] was inactive. Moreover, the result in [13], in experiment [14], in experiment [15], in [17], in experiment [18] and in experiment [19] was inactive. Besides, the AC50 in experiment [16] is 0.358 µM (active).
For the compound `CCOC(=O)/C=C\C(=O)OCC`, the result in experiment [1], in [2], in experiment [3], in experiment [4], in experiment [5] and in experiment [6] was inactive. Besides, the outcome in experiment [7], in [8], in experiment [9], in [10], in [11] and in experiment [12] was inactive. The result in [13], in [14], in experiment [15], in experiment [16], in experiment [17] and in [18] was inactive. Also, in experiment [19], the result was inactive.
In the case of `CCCCC1C(=O)N(c2ccccc2)N(c2ccccc2)C1=O`, the outcome in [1], in experiment [2], in experiment [3], in experiment [4], in experiment [5] and in experiment [6] was inactive. Besides, the result in [7], in experiment [8], in experiment [9], in experiment [10], in [11] and in experiment [12] was inactive. The outcome in experiment [13], in experiment [14], in [15], in experiment [16], in [17] and in experiment [18] was inactive. Besides, the outcome in [19] was inactive.
